T cruzi growth-1: blocks T. cruzi growth in NIH3T3 culture; actives 5.9% (n = 77,000); AID 624255; T. cruzi beta-gal in NIH3T3, GalScreen luminescence, 90 h; inhibition, % at 8.34 µM;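 active = mean inhibition above about 93%, with at least 55% of replicates each passing it, limit read from the data, passing the limit was not always enough; inconclusive = only one of those two conditions holds; inactive = neither condition holds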
Pf Dd2 inh: blocks growth of Plasmodium falciparum Dd2 parasites. P. falciparum Dd2 growth, SYBR Green, 72 h; active compounds read low. activity change, % at 10 µM. AID 1159554. actives 2.3% (n = 94,000); in the data active = activity change below about -80%; inconclusive = no clear call, values can overlap the other calls
C diff HTS: C. difficile growth inhibition. actives 0.25% (n = 86,000). Clostridium difficile clinical isolate growth, OD600, 24 h; active compounds read low. growth activity, negative = inhibition, % at 16 µg/mL (by protocol);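 active = mean growth activity at or below -80% and every replicate also at or below -80%; inconclusive = mean at or below -80% but some replicate above -80%; inactive = mean growth activity above -80%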;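 also: 0% = DMSO wells and -100% = levofloxacin 16 µg/mL wells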
T cruzi growth-2: inhibitors of T. cruzi proliferation. T. cruzi beta-gal in NIH3T3, GalScreen luminescence, 90 h. actives 72% (n = 5,600). inhibition, % at 8.35 µM. shares compounds with T cruzi growth-1;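 active = mean replicate inhibition above about 95% and at least 55% of replicates individually reaching it, limit read from the data; inconclusive = only one of the two criteria is met; inactive = neither criterion is met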
T cruzi growth-3: inhibitors of T. cruzi proliferation; T. cruzi beta-gal in NIH3T3, GalScreen luminescence, 90 h; AID 651740; shares compounds with T cruzi growth-1; inhibition, % at 2.09 µM; actives 21% (n = 5,600);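 active = mean inhibition above about 95%, with at least 55% of replicates also reaching it, limit read from the data; inconclusive = meets just one of the two conditions; inactive = meets neither condition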;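 also: plate controls were neutral control median for no effect and positive control median for full effect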
NIH3T3 tox: kills mouse NIH/3T3 fibroblasts. shares compounds with T cruzi growth-1. NIH/3T3 viability, CellTiter-Glo ATP luminescence, 90 h. cytotoxicity (signal decrease), % at 8.35 µM. actives 14% (n = 5,600);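 active = mean signal decrease across replicates above about 35% based on untreated-well scatter, with enough replicates individually passing, limit read from the data; inconclusive = no rule stated though some were filed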;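 also: 0% = median of neutral control wells and 100% = median of positive control wells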
3T3 cytotox 2: NIH/3T3 (mouse) viability loss | AID 651744 | actives 56% (n = 5,600) | NIH/3T3 viability, CellTiter-Glo ATP luminescence, 90 h | inhibition, % at 24.9 µM | shares compounds with T cruzi growth-1;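 active = mean loss of cell viability signal at or above a set limit, and enough replicates individually reaching it; inconclusive = meets only the mean limit or only the replicate share; inactive = meets neither condition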;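 also: 0% = median of neutral control wells and 100% = median of positive control wells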
Active calls of the source: *; u = inconclusive; x = no result shown. This is a sample that favours compounds with a hit; in the whole collection about 6.8% have one here.

SMILES	T cruzi growth-1	Pf Dd2 inh	C diff HTS	T cruzi growth-2	T cruzi growth-3	NIH3T3 tox	3T3 cytotox 2
CN(C)CC(=O)N1CC[C@@H]2[C@H]1c1cc(-c3ccccc3F)ccc1N(C)[C@@H]2CO	113*	-16	-1	102*	19	-8	24*
C[C@H](CO)N1C[C@H](C)[C@H](CN(C)C(=O)CN(C)C)Oc2ncc(C#Cc3ccncc3)cc2C1=O	-28	15	8	x	x	x	x
O=C(C[C@H]1C[C@H]2c3cc(NC(=O)C4CCOCC4)ccc3O[C@H]2[C@H](CO)O1)NCCc1ccccc1	-34	7	1	x	x	x	x
C[C@@H]1CN([C@@H](C)CO)S(=O)(=O)c2ccc(C#CC(C)(C)O)cc2O[C@H]1CN(C)Cc1ccccc1	83	-47	-11	x	x	x	x
C[C@H](CO)N1C[C@H](C)[C@H](CN(C)C(=O)c2ccc(F)cc2)Oc2ncc(-c3ccncc3)cc2C1=O	85	28	1	x	x	x	x
COc1ccc(C#Cc2cnc3c(c2)C(=O)N([C@H](C)CO)C[C@@H](C)[C@@H](CN(C)C(=O)Nc2cccc(OC)c2)O3)cc1	u	-66	4	110*	82	-19	13
O=C(Nc1cccc(F)c1)N1CCCCN2[C@H](CO)[C@H](c3ccc(-c4ccncc4)cc3)[C@H]2C1	105*	-65	-3	112*	54	1	53*
C[C@@H]1CN([C@H](C)CO)C(=O)c2c(c3ccccc3n2C)-c2ccccc2CO[C@H]1CN(C)S(C)(=O)=O	13	9	x	x	x	x	x
O=C(C[C@H]1CC[C@@H]2[C@H](COC[C@@H](O)CN2Cc2ccc(Oc3ccccc3)cc2)O1)N1CCN(c2ccccc2)CC1	130*	-41	23	89	70	17	91*
C[C@H](CO)N1C[C@H](C)[C@@H](CN(C)C(=O)Nc2ccc(C(F)(F)F)cc2)OCCCC[C@H](C)Oc2ccc(NC(=O)NC3CCCCC3)cc2C1=O	113*	-79	1	105*	105*	6	11
CC(C)C#Cc1ccc2c(c1)O[C@H](CN(C)C(=O)c1ccccc1)[C@H](C)CN([C@@H](C)CO)S2(=O)=O	98	-36	36	x	x	x	x
COc1ccc2c3c(n(C)c2c1)[C@@H](CO)NCC31CN(C(=O)c2ccc(F)cc2)C1	x	69	x	x	x	x	x
COc1cccc(CNC(=O)[C@H]2[C@H](CO)[C@H]3Cn4c(cccc4=O)[C@@H]2N3C(=O)C2CCCCC2)c1	157*	x	3	77	12	-25	-16
C[C@H](CO)N1C[C@H](C)[C@H](CN(C)S(=O)(=O)c2ccc(F)cc2)Oc2cc(C3=CCCCC3)ccc2S1(=O)=O	118*	-64	18	101*	105*	46*	62*
COc1ccc(CN(C)C[C@H]2OCCCC[C@@H](C)Oc3ccc(NC(=O)Nc4ccc(C(F)(F)F)cc4)cc3C(=O)N([C@H](C)CO)C[C@H]2C)cc1	101	-67	-22	x	x	x	x
CN1CCN(C(=O)C[C@H]2CC[C@@H]3[C@H](COC[C@H](O)CN3CC3CCOCC3)O2)CC1	36	11	-5	x	x	x	x
CN1c2ccc(C#Cc3ccc(F)cc3)cc2[C@@H]2[C@@H](CCN2C(=O)CN2CCOCC2)[C@H]1CO	91	-34	0	x	x	x	x
COc1ccc(NC(=O)N(C)C[C@H]2Oc3ccc(NS(=O)(=O)c4ccc(C)cc4)cc3C(=O)N([C@H](C)CO)C[C@@H]2C)cc1	6	-4	x	x	x	x	x
C/C=C/c1ccc2c(c1)O[C@@H](CN(C)Cc1ccc(F)cc1)[C@H](C)CN([C@@H](C)CO)S2(=O)=O	118*	-60	14	99*	105*	54*	104*
C[C@H]1CCCCO[C@@H](CN(C)C(=O)Nc2ccc(C(F)(F)F)cc2)[C@@H](C)CN([C@@H](C)CO)C(=O)c2cc(NC(=O)Nc3ccc(F)cc3)ccc2O1	114*	3	-1	108*	106*	-24	-10
Cc1ccc(S(=O)(=O)N(C)C[C@@H]2Oc3cc(-c4cccc(F)c4)ccc3S(=O)(=O)N([C@@H](C)CO)C[C@@H]2C)cc1	121*	-51	11	100*	u	-4	37*
CCCN(C)C[C@H]1Oc2cc(-c3cccc(F)c3)ccc2S(=O)(=O)N([C@H](C)CO)C[C@H]1C	x	-67	5	x	x	x	x
CC(=O)N1CC2(C1)[C@H](c1ccc(-c3ccc(F)cc3)cc1)[C@@H](CO)N2CC1CC1	x	4	-7	x	x	x	x
Cc1ccc(-c2ccc([C@H]3[C@@H](CO)N4CCCCN(Cc5cncnc5)C[C@H]34)cc2)cc1	18	-8	-9	x	x	x	x
COc1ccc2c3c([nH]c2c1)[C@@H](CO)N(Cc1nccs1)CC31CCN(Cc2ccncc2)CC1	x	-65	8	x	x	x	x
SMILES	T cruzi growth-1	Pf Dd2 inh	C diff HTS	T cruzi growth-2	T cruzi growth-3	NIH3T3 tox	3T3 cytotox 2
Cc1ccc(S(=O)(=O)N(C)C[C@H]2OCCCC[C@H](C)Oc3ccc(NS(=O)(=O)c4cccs4)cc3C(=O)N([C@H](C)CO)C[C@H]2C)cc1	109*	-75	x	103*	16	-37	-15
C[C@H](CO)N1C[C@H](C)[C@H](CN(C)S(=O)(=O)c2ccc(C#N)cc2)Oc2ncc(-c3cc4ccccc4o3)cc2C1=O	60	-18	x	x	x	x	x
Cc1ccc(-c2ccc3c(c2)O[C@H](CN(C)C(=O)C2CCCCC2)[C@H](C)CN([C@@H](C)CO)S3(=O)=O)cc1	118*	-25	x	95	73	50*	106*
C[C@@H]1CN([C@H](C)CO)C(=O)c2cccc(NC(=O)Nc3ccc(F)cc3)c2O[C@@H]1CN(C)Cc1ccncc1	3	2	2	x	x	x	x
COc1ccc2c3c([nH]c2c1)[C@@H](CO)N(Cc1ccccc1F)CC31CCN(C)CC1	x	-77	5	x	x	x	x
CN(C)C(=O)c1ccc(-c2ccc([C@@H]3[C@H](C#N)N(C(=O)C4CCCC4)[C@H]3CO)cc2)cc1	86	-16	2	x	x	x	x
C[C@@H](O)C#Cc1ccc([C@@H]2[C@@H](CO)N3CCCCN(C(=O)c4ccc5c(c4)OCO5)C[C@@H]23)cc1	48	42	-2	x	x	x	x
O=C(C1CCCC1)N1CC(=O)N2[C@H](CO)[C@@H](c3ccc(C#CCc4ccccc4)cc3)[C@@H]2C1	x	u	-14	x	x	x	x
O=C(Nc1nccs1)[C@H]1[C@H](CO)[C@H]2Cn3c(ccc(-c4ccccc4)c3=O)[C@H]2N1CC1CCCC1	98*	-22	15	106*	57	27	64*
C[C@H]1CN([C@@H](C)CO)C(=O)Cc2cc(NC(=O)Nc3ccccc3)ccc2O[C@@H]1CN(C)Cc1ccc2c(c1)OCO2	48	-32	3	x	x	x	x
Cn1cnc(CCNC(=O)C[C@H]2CC[C@@H]3[C@H](COC[C@@H](O)CN3C(=O)Nc3ccc(F)cc3)O2)c1	8	-8	x	x	x	x	x
CC(C)C#Cc1ccc2c(c1)O[C@H](CN(C)C(=O)c1ccccc1)[C@@H](C)CN([C@H](C)CO)S2(=O)=O	115*	-65	-2	105*	61	0	30*

Screening results from PubChem BioAssay.
